# Reference: the supplement of paper PMC10681739
# Target: RUNX1 (UniProt Q01196)
# Test: RUNX1 binding intensity (PBM fluorescence), RUNX1 alone (arbitrary fluorescence units); higher = stronger binding
# Settings: RUNX1 concentration 2 nM; ETS1 concentration 0 nM
# Protocol: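 Cooperative gcPBM on 36-bp genomic probes with neighbouring ETS1 and RUNX1 sites. Recombinant human RUNX1 (2 nM) was incubated alone or with ETS1 (25 nM) and detected with anti-RUNX1 antibody plus Alexa488 secondary. Values are medians over 4 replicate spots; the RUNX1+ETS1 data were normalised to the RUNX1-only data. The probes sit in constant array flanks that are not printed.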
# 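Further: Full-length recombinant human RUNX1 bound to double-stranded 36-bp genomic probes on a high-density microarray, scored as Alexa488 fluorescence per spot via anti-RUNX1 antibody, median of four replicate spots.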
# Sequence of RUNX1 (Q01196 whole entry): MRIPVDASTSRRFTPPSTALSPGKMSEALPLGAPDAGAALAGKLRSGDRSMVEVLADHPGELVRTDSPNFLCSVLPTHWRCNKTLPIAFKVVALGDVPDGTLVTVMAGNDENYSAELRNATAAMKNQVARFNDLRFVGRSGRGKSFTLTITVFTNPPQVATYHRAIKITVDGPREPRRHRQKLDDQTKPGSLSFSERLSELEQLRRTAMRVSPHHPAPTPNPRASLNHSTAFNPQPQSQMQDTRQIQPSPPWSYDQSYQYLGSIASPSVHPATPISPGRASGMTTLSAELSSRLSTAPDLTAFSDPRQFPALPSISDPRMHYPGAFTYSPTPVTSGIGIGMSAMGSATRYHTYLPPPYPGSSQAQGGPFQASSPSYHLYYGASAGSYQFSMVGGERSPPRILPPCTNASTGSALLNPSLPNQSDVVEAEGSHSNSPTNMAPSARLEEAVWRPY
row,Sequence,RUNX1 binding intensity
1,GCAAGGCAACAGGAAATTGTGGGGAAATTTTAAAAA,770
2,ACACCCCAGGCAGGATGTGGTAGGGGTTGCCCCAGA,741
3,TAGGCAGGCAGGATGTGCCTATAAGCCACATGAATG,726
4,AGCGCGCCGCCGACCGGATGCGGGAACTGGGCTCGG,715
5,CCGCTTCCTTAGAGGTTAAGTGGTGGTGGTTCAGTT,856
6,CACTCCCCGCATCCGGTCTGCGGCGCGCTCGGGGCC,912
7,TCTGGAGAAGCAGGATGTGGTTTGCAAGAGGCTTGC,774
8,CTAAGCAGAGGCCGGAAGCGGTGGTTTTTAGCGGCT,677
9,CTCACCCCTGGAGGATGTGGGTTTCCAGGCTGACAG,849
10,TGCCACCTGCTTCCTGCCTGTGTAGCCACAAGGGAC,910
11,GAAGCGATATTTCCTCCTGGGGTTGACCGCCCCGTG,761
12,GCCCCAGCGTTTCCTCTTACCCACAATGCCCCGCCC,1510
13,TGCCTCCTCGTCACAGGATGTGGTCGCTGCACCCTG,788
14,ACTTCACTTCCCAACCTCCCCTGTGGTTAGGTGTGG,1040
15,GAGGAAGAGTCTTCCTGTAACCACTAGAGGGCGCTG,705
16,CATGGGACCCGGAAGTGTGTGGTAAAGCGCCGGGGC,896
17,GCAGCTGCAAACAGGAAACCACAGCAGCGTAGCGGA,962
18,GTGCTCCTCGCTTCCTCCGCGGTCTTCCGAGCGGTC,1150
19,TGAGGAGAGCGAGGAAGTGGTTTTCTCTTCGCACAG,746
20,GGGGGCGGAAGTTTCGGTGCATTGTGGGTTCTCCTG,920
21,GGGGCAGGAAGTGGAGGTTTGAAGTGGTTTAGAGTA,799
